Experimental data as given in ChEMBL document CHEMBL3988442, “University of Dundee, Small-Polar-MMV Screening Library” (2021).
For some assays here: Entries with a potency or affinity are not part of this list.

Legend:
Design in all cases: scale not given: direction of the effect not stated beside the values
[1] = molecular target: Protein translocase subunit SecA (Escherichia coli (strain K12)) (UniProt P10408); test: Assay to Identify E. coli SecA ATPase Inhibitors; type: functional; settings: 30 µM
Sequence of Protein translocase subunit SecA (Escherichia coli (strain K12)) (P10408 whole entry): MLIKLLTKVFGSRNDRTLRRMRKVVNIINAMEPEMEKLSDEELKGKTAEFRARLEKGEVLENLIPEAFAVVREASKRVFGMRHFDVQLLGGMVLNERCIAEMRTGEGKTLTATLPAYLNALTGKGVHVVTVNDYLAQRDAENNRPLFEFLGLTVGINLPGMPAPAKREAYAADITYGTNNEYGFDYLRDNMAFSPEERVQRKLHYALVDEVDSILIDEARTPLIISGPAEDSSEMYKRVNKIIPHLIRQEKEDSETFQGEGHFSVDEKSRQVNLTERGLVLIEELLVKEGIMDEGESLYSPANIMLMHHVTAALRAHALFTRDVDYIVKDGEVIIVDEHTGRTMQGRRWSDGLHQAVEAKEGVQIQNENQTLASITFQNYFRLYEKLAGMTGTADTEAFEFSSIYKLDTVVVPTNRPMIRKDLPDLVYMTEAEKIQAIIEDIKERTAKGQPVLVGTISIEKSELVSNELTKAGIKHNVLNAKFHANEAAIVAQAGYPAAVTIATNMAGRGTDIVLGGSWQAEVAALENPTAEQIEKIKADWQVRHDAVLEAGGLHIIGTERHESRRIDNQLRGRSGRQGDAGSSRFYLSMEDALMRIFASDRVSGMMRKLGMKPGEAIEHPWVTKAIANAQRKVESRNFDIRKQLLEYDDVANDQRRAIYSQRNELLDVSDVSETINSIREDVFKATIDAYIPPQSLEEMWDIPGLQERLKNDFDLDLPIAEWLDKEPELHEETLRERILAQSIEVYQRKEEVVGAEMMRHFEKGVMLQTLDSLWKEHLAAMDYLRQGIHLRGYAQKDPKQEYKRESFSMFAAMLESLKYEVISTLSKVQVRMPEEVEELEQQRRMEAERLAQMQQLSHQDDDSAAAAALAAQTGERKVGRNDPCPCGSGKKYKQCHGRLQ

[2] = molecular target: T1, Ubiquitin-activating enzyme e1, putative (Leishmania donovani (strain BPK282A1)) (UniProt E9BSI1); test: Leishmania donovani Ubiquitin Activating Enzyme (LdE1); type: functional; settings: 30 µM
T1 sequence (whole entry): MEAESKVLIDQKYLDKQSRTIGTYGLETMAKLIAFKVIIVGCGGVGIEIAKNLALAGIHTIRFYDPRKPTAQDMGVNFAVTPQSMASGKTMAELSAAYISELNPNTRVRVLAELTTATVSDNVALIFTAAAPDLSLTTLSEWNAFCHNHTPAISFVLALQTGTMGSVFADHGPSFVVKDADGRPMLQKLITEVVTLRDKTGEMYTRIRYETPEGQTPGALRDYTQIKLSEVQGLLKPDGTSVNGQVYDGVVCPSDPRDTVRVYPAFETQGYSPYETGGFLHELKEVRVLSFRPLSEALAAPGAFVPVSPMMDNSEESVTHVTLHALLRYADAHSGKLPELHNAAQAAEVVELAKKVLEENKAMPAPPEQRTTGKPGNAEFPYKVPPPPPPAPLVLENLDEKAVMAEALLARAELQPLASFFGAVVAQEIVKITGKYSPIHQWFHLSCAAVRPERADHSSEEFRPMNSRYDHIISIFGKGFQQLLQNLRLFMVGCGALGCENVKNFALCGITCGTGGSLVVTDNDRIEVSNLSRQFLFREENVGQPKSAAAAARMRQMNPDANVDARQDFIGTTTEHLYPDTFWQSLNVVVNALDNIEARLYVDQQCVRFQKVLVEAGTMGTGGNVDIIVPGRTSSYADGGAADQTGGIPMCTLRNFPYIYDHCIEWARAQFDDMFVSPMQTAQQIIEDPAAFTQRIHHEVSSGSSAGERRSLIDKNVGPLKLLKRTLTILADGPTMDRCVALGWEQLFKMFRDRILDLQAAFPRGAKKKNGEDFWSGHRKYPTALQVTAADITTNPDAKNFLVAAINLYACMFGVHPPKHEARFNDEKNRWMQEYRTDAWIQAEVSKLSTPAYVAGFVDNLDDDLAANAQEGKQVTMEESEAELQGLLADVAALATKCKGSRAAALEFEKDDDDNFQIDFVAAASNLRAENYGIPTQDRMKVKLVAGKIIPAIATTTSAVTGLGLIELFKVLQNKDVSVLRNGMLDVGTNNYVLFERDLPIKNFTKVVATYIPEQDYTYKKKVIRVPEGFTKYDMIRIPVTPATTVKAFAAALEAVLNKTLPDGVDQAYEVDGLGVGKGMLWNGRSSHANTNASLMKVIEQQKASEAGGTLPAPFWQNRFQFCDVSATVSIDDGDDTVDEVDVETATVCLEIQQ

[3] = molecular target: AMP-activated protein kinase, AMPK (Homo sapiens) (UniProt P54646+O43741+P54619+Q9UGJ0+Q9Y478+Q13131+Q9UGI9); test: AMP-dependent Kinase enzyme assay. An in vitro enzyme assay that detects ADP turnover that is directly proportional to AMPK activity. This uses naive AMPK that is activated during the assay with MK-8722; type: functional; settings: 30 µM
[4] = molecular target: Sialic acid-binding Ig-like lectin 9 (Homo sapiens) (UniProt Q9Y336); test: Hs-Siglec9 ALPHAscreen SOP 20170721; settings: 10 µM
Sequence of Sialic acid-binding Ig-like lectin 9 (Homo sapiens) (Q9Y336 whole entry): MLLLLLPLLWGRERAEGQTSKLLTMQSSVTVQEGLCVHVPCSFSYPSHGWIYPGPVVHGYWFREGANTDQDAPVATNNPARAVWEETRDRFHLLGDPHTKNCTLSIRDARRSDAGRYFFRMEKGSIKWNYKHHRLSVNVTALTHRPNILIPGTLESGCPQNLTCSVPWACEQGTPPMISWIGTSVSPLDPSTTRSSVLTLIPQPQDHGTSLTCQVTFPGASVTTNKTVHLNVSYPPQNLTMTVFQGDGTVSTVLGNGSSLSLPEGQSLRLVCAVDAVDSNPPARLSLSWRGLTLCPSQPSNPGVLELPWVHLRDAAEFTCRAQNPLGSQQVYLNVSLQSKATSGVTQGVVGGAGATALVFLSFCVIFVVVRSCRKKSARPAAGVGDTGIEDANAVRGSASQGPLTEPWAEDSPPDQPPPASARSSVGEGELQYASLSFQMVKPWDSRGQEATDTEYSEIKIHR

[5] = tested on: Trypanosoma cruzi; test: Trypanosoma cruzi phosphomannomutase and mannose-1-phosphate guanylyltransferase assay; type: functional; settings: 10 µM
[6] = molecular target: T2, Arginase-2, mitochondrial (Homo sapiens) (UniProt P78540); test: in vitro enzyme assay to detect the production of urea directly proportional to the activity of Arginase II; type: functional; settings: 33.3 µM; note: in the data most compounds retested in dose-response had high values
T2 sequence (whole entry): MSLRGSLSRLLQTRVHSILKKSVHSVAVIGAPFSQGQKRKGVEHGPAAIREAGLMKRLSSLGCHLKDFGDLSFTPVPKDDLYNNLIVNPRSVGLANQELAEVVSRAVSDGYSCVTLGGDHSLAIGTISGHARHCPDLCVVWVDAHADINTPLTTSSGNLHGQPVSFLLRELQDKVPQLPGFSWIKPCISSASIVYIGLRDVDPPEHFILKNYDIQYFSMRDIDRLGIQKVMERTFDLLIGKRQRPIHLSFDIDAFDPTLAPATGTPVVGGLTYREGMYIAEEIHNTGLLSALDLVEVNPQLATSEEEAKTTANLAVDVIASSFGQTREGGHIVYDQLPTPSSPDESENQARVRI

[7] = molecular target: T3, Proteasome subunit beta (Trypanosoma cruzi) (UniProt O96673); test: Trypanosoma cruzi proteasome chymotrypsin-like activity (TcProtChymo) assay.; note: in the data most compounds retested in dose-response had high values; type: functional; settings: 9.37 µM
T3 sequence (whole entry): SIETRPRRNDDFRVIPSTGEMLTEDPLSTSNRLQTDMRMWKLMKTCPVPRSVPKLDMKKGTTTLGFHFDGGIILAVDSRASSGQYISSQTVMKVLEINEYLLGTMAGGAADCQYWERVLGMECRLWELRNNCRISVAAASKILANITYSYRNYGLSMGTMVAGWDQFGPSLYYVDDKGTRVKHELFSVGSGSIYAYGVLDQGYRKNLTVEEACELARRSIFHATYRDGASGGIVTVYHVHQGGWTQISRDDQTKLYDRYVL

[8] = organism: Homo sapiens; test: To identify inhibition of the IFN signalling (Jak-Stat) pathway via expression of an eGFP reporter gene under the control of an IFN-stimulated response element (ISRE) containing MxA promoter.; type: functional; settings: 30 µM
[9] = molecular target: T4, Tyrosyl-tRNA synthetase, putative (Trypanosoma cruzi (strain CL Brener)) (UniProt Q4DSP6); test: Trypanosoma cruzi tyrosyl tRNA synthetase (TcYRS) _High Tyrosine SOP; type: functional; settings: 30 µM; note: in the data most compounds retested in dose-response had high values
T4 sequence (whole entry): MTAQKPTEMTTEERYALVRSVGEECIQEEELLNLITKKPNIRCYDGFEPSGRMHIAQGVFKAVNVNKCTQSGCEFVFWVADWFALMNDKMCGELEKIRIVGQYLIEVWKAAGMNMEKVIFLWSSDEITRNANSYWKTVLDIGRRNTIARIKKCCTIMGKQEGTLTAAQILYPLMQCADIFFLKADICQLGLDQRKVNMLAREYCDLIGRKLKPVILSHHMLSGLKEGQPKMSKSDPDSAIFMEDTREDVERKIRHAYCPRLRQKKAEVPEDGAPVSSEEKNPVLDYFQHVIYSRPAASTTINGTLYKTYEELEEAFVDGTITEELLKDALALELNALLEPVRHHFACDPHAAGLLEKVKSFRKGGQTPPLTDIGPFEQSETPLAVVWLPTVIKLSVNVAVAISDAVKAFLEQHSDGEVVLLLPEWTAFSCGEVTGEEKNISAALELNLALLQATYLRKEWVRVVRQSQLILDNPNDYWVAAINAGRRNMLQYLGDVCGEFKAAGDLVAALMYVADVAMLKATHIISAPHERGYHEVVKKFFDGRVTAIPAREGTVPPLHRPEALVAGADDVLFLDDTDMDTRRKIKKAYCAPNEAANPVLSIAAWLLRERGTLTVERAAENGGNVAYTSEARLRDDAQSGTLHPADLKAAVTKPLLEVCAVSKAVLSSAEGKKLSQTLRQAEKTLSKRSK

[10] = molecular target: T4, Tyrosyl-tRNA synthetase, putative (Trypanosoma cruzi (strain CL Brener)); test: Trypanosoma cruzi tyrosyl tRNA synthetase (TcYRS) SOP; type: functional; settings: 30 µM
[11] = molecular target: Chromo domain-containing protein 1 (Saccharomyces cerevisiae (strain ATCC 204508 / S288c) (Baker's yeast)) (UniProt P32657); test: ScCHD-1 Enzyme Inhibition Assay; type: functional; settings: 30 µM; note: in the data most compounds retested in dose-response had high values
Sequence of Chromo domain-containing protein 1 (Saccharomyces cerevisiae (strain ATCC 204508 / S288c) (Baker's yeast)) (P32657 whole entry, the tested form may be a part): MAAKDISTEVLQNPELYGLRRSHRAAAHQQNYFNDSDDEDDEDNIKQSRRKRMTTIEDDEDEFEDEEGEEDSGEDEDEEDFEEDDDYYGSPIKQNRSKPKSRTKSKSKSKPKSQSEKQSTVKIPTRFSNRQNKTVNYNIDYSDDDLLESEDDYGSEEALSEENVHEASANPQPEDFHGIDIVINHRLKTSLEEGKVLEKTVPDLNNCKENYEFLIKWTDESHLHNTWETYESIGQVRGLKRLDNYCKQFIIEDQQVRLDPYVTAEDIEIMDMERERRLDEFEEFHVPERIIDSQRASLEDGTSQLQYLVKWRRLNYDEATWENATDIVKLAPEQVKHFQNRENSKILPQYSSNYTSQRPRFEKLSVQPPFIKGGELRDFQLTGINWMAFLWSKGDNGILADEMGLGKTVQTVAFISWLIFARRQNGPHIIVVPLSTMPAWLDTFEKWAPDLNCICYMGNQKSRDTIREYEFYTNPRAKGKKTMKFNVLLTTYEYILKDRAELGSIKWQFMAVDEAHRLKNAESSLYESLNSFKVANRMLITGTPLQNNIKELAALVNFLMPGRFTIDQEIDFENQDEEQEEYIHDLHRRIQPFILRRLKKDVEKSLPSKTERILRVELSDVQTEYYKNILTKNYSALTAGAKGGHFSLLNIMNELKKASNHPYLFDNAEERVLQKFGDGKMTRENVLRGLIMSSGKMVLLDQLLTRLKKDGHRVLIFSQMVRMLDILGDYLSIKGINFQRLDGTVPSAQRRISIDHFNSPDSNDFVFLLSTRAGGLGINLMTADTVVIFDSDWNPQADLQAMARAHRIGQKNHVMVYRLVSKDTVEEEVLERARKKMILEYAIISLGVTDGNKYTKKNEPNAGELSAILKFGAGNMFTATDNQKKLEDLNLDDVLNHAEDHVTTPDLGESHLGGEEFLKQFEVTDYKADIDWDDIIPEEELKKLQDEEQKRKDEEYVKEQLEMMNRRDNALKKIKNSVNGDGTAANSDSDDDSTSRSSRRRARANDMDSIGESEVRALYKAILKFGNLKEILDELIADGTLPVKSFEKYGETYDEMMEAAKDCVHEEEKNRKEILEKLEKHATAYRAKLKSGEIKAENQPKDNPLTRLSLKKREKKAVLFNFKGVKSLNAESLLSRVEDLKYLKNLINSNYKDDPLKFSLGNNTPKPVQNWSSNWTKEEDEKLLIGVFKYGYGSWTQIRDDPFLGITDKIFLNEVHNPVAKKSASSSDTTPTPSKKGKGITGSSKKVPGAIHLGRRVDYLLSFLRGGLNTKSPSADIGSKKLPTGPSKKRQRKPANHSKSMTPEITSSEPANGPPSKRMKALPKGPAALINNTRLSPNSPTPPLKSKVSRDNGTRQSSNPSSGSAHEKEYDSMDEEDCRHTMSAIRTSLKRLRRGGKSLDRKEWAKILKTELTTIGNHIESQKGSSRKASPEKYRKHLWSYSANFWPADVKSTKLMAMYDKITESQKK

| Structure (SMILES) | Percent Effect [1] | Percent Effect [2] | Percent Effect [3] | Percent Effect [4] | Percent Effect [5] | Percent Effect [6] | Percent Effect [7] | Percent Effect [8] | Percent Effect [9] | Percent Effect [10] | Percent Effect [11] |
| --- | --- | --- | --- | --- | --- | --- | --- | --- | --- | --- | --- |
| CC(NC(=O)N(C)Cc1ccsc1)c1ccc2c(c1)CCC(=O)N2 (configuration not stated) | -0.422% | 15.8% | 5% | 7.35% | 1.13% | -3.06% | 1.67% | 3.81% | 1.47% | 17.1% | -3.52% |
| COC(=O)c1cccc(C(=O)N2CCN(c3ccccc3F)CC2)n1 | -5.05% | 20.8% | -7.33% | -10.6% | 7.59% | 1.94% | 13.9% | 15.5% | 5.29% | 16.7% | -10.4% |
| CS(=O)(=O)CCSc1cccc(C#N)c1 | -3.18% | -4.17% | -4.21% | -5.6% | -0.291% | -0.442% | 7.72% | 7.41% | -1.05% | 0% | -0.524% |
| O=C1CC(c2ccccc2F)c2c(n3ccsc3nc2=O)N1 (configuration not stated) | -2.59% | 9.33% | 1.41% | 7.25% | 2.95% | -5.46% | 7.76% | 2.76% | 4.23% | 12.8% | -9.93% |
| Cc1ccc(Cl)cc1C(=O)N1CCC2(CC1)c1ccccc1[C@@H](N)[C@@H]2O | -6.01% | 5.41% | -7.41% | 40.2% | 9.85% | -2.38% | 19% | 2.23% | 6.88% | 12.2% | 10.1% |
| O=C(CN1CCC(c2cccc(F)c2)C1)NCC(F)(F)F (configuration not stated) | -0.194% | 18.4% | -1.43% | -3.51% | 3.57% | -1.15% | 18.1% | 36.1% | 6.37% | 21.9% | -8.57% |
| CSCCC(=O)N1CCC(Oc2cc(C)ccc2F)(C(=O)O)CC1 | -1.39% | -1.39% | -5.71% | -2.17% | -2.43% | -1.32% | 0.351% | -30.7% | -2.1% | 2.56% | 2.79% |
| O=C(c1cnc(-c2cccs2)s1)N1CCCN2CCCC2C1 (configuration not stated) | -2% | 5.41% | -8.71% | -6.92% | -2.36% | -16% | 12.6% | -1.67% | 4.43% | 23.5% | -7.67% |
| Cn1nccc1C(=O)N1CCOC(Cc2cccc(C(F)(F)F)c2)C1 (configuration not stated) | -6% | 0% | 0.696% | -3.79% | -3.99% | -0.521% | 4.18% | 12.7% | 3.83% | 3.7% | 2.23% |
| CCc1ccc(C(=O)N2CCN(CCS(C)(=O)=O)CC2)o1 | -3.79% | -5.26% | 3.96% | 8.99% | -0.752% | 0.383% | 4.18% | 10.7% | 5.39% | 7.32% | 0.21% |
| Cc1cc(CN2CC[C@H]3C(=O)N(c4ccccc4)CCO[C@H]3C2)no1 | -3.31% | 21.3% | 1.48% | -6.56% | -4.92% | -2.1% | 8.37% | 19.1% | 2.13% | 11.5% | -1.25% |
| COc1ccccc1OCCN1CCCC(c2noc(C3CC3)n2)C1 (configuration not stated) | -3.76% | 0% | -2.32% | -0.399% | -2.24% | 3.12% | 5.41% | -3.11% | 2.73% | 6.17% | -4.48% |
| O=C(Nc1cccc(CN2CCOC2=O)c1)N1CCSCC1 | -1.53% | 12.5% | -15.6% | 9.65% | 2.04% | 3.09% | 23.3% | -2.05% | 8.42% | 15.4% | 83.9% |
| CS(=O)(=O)NC1CCN(C(=O)NCCc2ccccc2F)CC1 | -4.12% | 8.11% | -6.29% | 9.26% | 2.14% | 2.03% | 12% | 10.3% | 6.93% | 25.6% | -11.2% |
| COCCc1noc(CN(C)C2CCCN(c3ccc(C)nn3)C2)n1 (configuration not stated) | -2.39% | 2.67% | -6.26% | 0.801% | 3.41% | 1.56% | 11.9% | -8.02% | 4.92% | 6.17% | -2.05% |
| COC(=O)CCNC(=O)C1CC(=O)N(C2CCCC2)C1 (configuration not stated) | -4.42% | -2.7% | -0.395% | -6.64% | -0.781% | -2.08% | 5.83% | -6.8% | 1.98% | 6.1% | -2.5% |
| O=C(c1cccnc1N1CCOCC1)N1CCCC(n2ccnc2)C1 (configuration not stated) | -1.05% | 18.4% | 3.79% | 3.27% | -3.76% | -1.53% | 9.36% | 0.0212% | 4.41% | 17.1% | -9.1% |
| COCCC(=O)N1CCN(CCN(C)C)c2ncccc2C1 | -3.66% | 5.2% | 4.52% | 2.96% | -0.492% | -2.76% | 9.48% | 0.361% | 4.3% | 8.64% | -1.22% |
| CN(Cc1nc(N)c2ccccc2n1)CC1CCCN1c1cccnn1 (configuration not stated) | -6.24% | 5.2% | 2.23% | -2.05% | 11.8% | -2.32% | 13.2% | -8.77% | 6.67% | 18.8% | -22.9% |
| Cc1ccc(CN2CCc3ncnc(C4CCOC4)c3CC2)s1 (configuration not stated) | 1.24% | 10.7% | 1.52% | 6.88% | -2.51% | -41.4% | 5.98% | 18.1% | 5.21% | 25% | -6.72% |
| CCCN(CC(=O)NC)C(=O)c1ccc(-c2ccsc2)nc1C | -1.19% | 6.94% | -2.8% | 10.6% | 4.76% | 36.2% | 17.9% | 12.1% | 7.37% | 17.9% | 91% |
| CCCS(=O)(=O)N1C[C@H]2OC(=O)N(CCc3cccc(Cl)c3)[C@H]2C1 | -5.06% | 2.67% | -2.35% | -2.36% | -3.21% | -2.08% | 5.93% | 16.4% | -0.546% | 3.7% | -2.16% |
